# Screens (PubChem)
# The list is not random: actives were taken first. Their share in the collection is about 0.92%.
# Mtb hypoxia inh: PubChem AID 1159583; hit rate 0.1% among 300,000; fluorescence inhibition, % (concentration not given with the values); M. tuberculosis hypoxia-regulated fluorescent reporter, fluorescence; in the data active = fluorescence inhibition mostly above about 23%, no sharp cut-off; inactive = mostly below about 17%
# Mtb UGM inh: M. tuberculosis UGM enzyme inhibitors, primary screen, biochemical, fluorescence polarization, single point; UDP-galactopyranose mutase (Mycobacterium tuberculosis (strain ATCC 25618 / H37Rv)), …; purified UGM, fluorescence polarization probe displacement; inhibition, % at 10 µM; hit rate 0.06% among 320,000; AID 504406, 2011; in the data active = inhibition above about 10%, passing the limit was not always enough; inconclusive = no clear call, values can overlap the other calls
# FadD28 FP inh: inhibitors of FadD28 bisubstrate probe binding, primary screen, biochemical, fluorescence polarization, single point; Mycobacterium tuberculosis FadD28 fatty-acid-AMP ligase; hit rate 0.22% among 360,000; inhibition, % at 12.5 µM; in the data active = inhibition above about 8.5%, passing the limit was not always enough; inconclusive = no clear call, values can overlap the other calls
# Rv3671c protease: Rv3671c serine protease inhibitors, primary screen, biochemical, fluorescence polarization, M. tuberculosis H37Rv | P9WHR9 | inhibition, % at 5.96 µM | hit rate 0.048% among 320,000 | AID 2606, 2010; in the data active = inhibition above about 38%;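 note: extracellular domain of Rv3671c used as enzyme; 0% = enzyme with DMSO and 100% = no enzyme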
# Mtb betalactam: beta-lactam sensitization of Mtb H37Rv, H37Rv; M. tuberculosis H37Rv growth with meropenem, percent inhibition; inhibition, % at 25 µM; hit rate 0.27% among 330,000; AID 434955, 2010; call rule not given here;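 note: growth measured after seven days incubation then overnight dye step; 0% = bacteria only wells and 100% = bacteria with antibiotic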
# RecA splice inh: Mtb RecA intein splicing inhibitors, primary screen, biochemical, fluorescence, HTS. inhibition, % (concentration not given with the values). AID 2221, 2009. Protein RecA (Mycobacterium tuberculosis (strain ATCC 25618 / H37Rv)), P9WHJ3. cell-free RecA intein splicing. hit rate 0.75% among 290,000; in the data active = inhibition above about 30%; inconclusive = no clear call, values can overlap the other calls;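 note: 0% = vehicle wells and 100% = reference inhibitor control wells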
# The depositor's hits bear a star; ? = inconclusive; nt = no result shown.
SMILES,Mtb hypoxia inh,Mtb UGM inh,FadD28 FP inh,Rv3671c protease,Mtb betalactam,RecA splice inh
CC(C)Sc1nc2c(c(=O)n(C)c(=O)n2C)n1Cc1ccc(Cl)cc1,38*,-2,-4,-6,14,5
CC1=NNC(=O)C1CCC(=O)N/N=C/c1ccc(C)cc1 (stereo not drawn),nt,4,nt,12,-9,-4
O=C(O)c1ccc(NC2=C/C(=N/S(=O)(=O)c3ccccc3)c3ccccc3C2=O)cc1,nt,nt,4,nt,nt,nt
O=C(CCNC(=O)c1ccc(Br)cc1)NCC1CCCO1 (stereo not drawn),0,2,-1,3,4,-3
COc1ccc(C(=O)/C=C(\C)NCc2ccc3c(c2)OCO3)cc1,5,-2,-3,-4,-2,0
COc1ccc(OC)c(/C=N/NC(=O)CNC(=O)c2cccc3ccccc23)c1,nt,-1,-4,4,0,-3
CC(=O)c1ccc2c(c1)C1C(Cl)C(Sc3ccccc3[N+](=O)[O-])CC1C(C(=O)O)N2 (stereo not drawn),2,-2,20*,2,-7,nt
CC(C)C1C(C#N)=C(N)Oc2n[nH]c(C(C)(C)C)c21 (stereo not drawn),nt,0,-3,2,2,nt
CC1CCCC(NC(=O)COC(=O)COc2ccc(Cl)cc2)C1C (stereo not drawn),-7,1,1,2,-4,nt
CS(=O)(=O)c1nc(-c2ccc(F)cc2)cc(C(F)(F)F)n1,-4,nt,-3,nt,nt,nt
O=C(c1ccc(COc2c(F)c(F)c(F)c(F)c2F)o1)N1CCN(Cc2ccc3c(c2)OCO3)CC1,2,2,2,6,18,13
COc1ccc(/C=C2\CCCc3c2nc2ccccc2c3C(=O)O)cc1OC,nt,48*,nt,2,-8,-39
C=CCOc1ccc(/C=C2\SC(=S)N(C(C(=O)O)c3ccccc3)C2=O)cc1 (stereo not drawn),17,nt,14*,nt,nt,29
O=C(O)c1cc(Br)ccc1NN=C1CCCCC1,6,nt,12*,9,6,-7
O=C(O)CCNc1ccc(NCCC(=O)O)c2c1C(=O)c1ccccc1C2=O,nt,4,10*,18,-3,17
Cc1ccc(Cn2ccsc2=NC(=O)CCl)cc1,nt,0,-4,3,98,17
COCc1cc(C)nc(SCC(=O)NCc2ccco2)c1C#N,-10,0,-1,5,11,-2
CC(C)N(Cc1nccn1C)C(=O)CC1C(=O)NCCN1Cc1ccccc1C(F)(F)F (stereo not drawn),17,-5,-2,10,-4,-1
COCCCn1c(=O)/c(=C\c2ccccc2OC(C)C)s/c1=C(/C#N)C(=O)Nc1ccc(C(=O)O)cc1,nt,15*,-1,-18,nt,-10
COc1c2ccoc2c(OC)c2oc(=O)ccc12,nt,0,-1,-9,-5,0
COc1ccccc1Oc1c(C)oc2cc(OC(=O)c3ccco3)ccc2c1=O,7,2,-1,-4,-2,nt
Oc1cnn(-c2ccccc2)c1,nt,1,-2,2,94,63*
CCCCN=C1SC(C(=O)Nc2sc3c(c2C(=O)OC)CCC3)C(N)=C1C(=O)N1CCOCC1 (stereo not drawn),1,3,-1,1,-2,-1
O=C(CSc1nc2ccccc2nc1N1CCOCC1)N1CCN(c2ccccc2)CC1,17*,-1,0,2,99,10
CCOc1ccc(Nc2ccc(N)c(S(=O)(=O)O)c2)cc1,21,nt,22*,nt,nt,nt
O=C1NC(=Nc2ccccc2Cl)S/C1=C\c1cccc([N+](=O)[O-])c1O,nt,0,21*,-3,9,-2
CCC(=O)O[C@]1(C(=O)CCl)C(C)CC2C3CCC4=CC(=O)C=C[C@]4(C)[C@@]3(F)C(O)C[C@@]21C (stereo partly drawn),-4,nt,nt,nt,nt,nt
CC1=NN(c2ccccc2)C(=O)/C1=C\c1c(C)[nH]n(-c2ccccc2)c1=O,5,-3,1,-6,94,18
Cc1ccc(C(=O)NC(C#N)=C(Cl)Cl)cc1,0,nt,nt,nt,nt,33*
